PubChem BioAssay
Records with an inconclusive call do not appear. Calls of active or inactive are those of the source. Unless noted, no stated cut-off is given here; in the data, active means inhibition above about 80%; inactive means the rest.

Experiments:
[1] = viability loss in pontine glioma line – cell-based, JHH-DIPG-1, MIPE4.0, CellTiter-Glo, qHTS, dose response (AID 1347062; cut-off not given, nearly all actives have AC50 up to about 27 µM); settings: JHH-DIPG-1 viability, CellTiter-Glo ATP luminescence
[2] = viability loss in pontine glioma line – cell-based, SU-DIPG-IV, MIPE4.0, CellTiter-Glo, qHTS, dose response (AID 1347063; cut-off not given, nearly all actives have AC50 up to about 30 µM;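 further: compound exposure lasted 48 hours before the viability readout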); settings: CellTiter-Glo ATP luminescence
[3] = growth inhibition of DIPG cells – cell-based, MIPE4.0 library, CellTiter-Glo luminescence, qHTS (AID 1347066; cut-off not given, nearly all actives have AC50 up to about 30 µM;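 further: cells exposed to compound for 48 hours before readout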); settings: SU-DIPG-VI viability, CellTiter-Glo ATP luminescence
[4] = growth inhibition, single agents and combos, LFS_MB_1R, cell-based, cisplatin or BGB combos, synergistic combos for chromothripsis tumors (AID 1671452); settings: LFS_MB_1R medulloblastoma cells, stronger effect = higher value;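 further: cells exposed for 96 hours before readout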
[5] = growth inhibition, single agents and combos, CRL2098, cell-based, BGB or cisplatin IC20 combos, synergistic combos for chromothripsis tumors (AID 1671454); settings: CRL2098 osteosarcoma cells, drug combinations, stronger effect = higher value;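 further: cells exposed for 96 h before readout; 0% = vehicle DMSO and 100% = killing by high DMSO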
[6] = growth inhibition, single agents and combos, HD-MB03, cell-based, BGB or cisplatin IC20 combos, synergistic combos for chromothripsis tumors (AID 1671455; in the data active means inhibition above about 83%;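 further: 0% = vehicle DMSO and 100% = high DMSO as cytotoxic control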); settings: HD-MB03 medulloblastoma cells, stronger effect = higher value
[7] = growth inhibition, single agents and combos, UWB1.289, cell-based, BGB or cisplatin combos, synergistic combos for chromothripsis tumors (AID 1671456); settings: UWB1.289 ovarian carcinoma cells, stronger effect = higher value;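 further: cells exposed to compound for four days; 0% = vehicle DMSO and 100% = killing by high DMSO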
[8] = growth inhibition, single agents and combos, LFS_MB_2R, cell-based, cisplatin combos, synergistic combos for chromothripsis tumors (AID 1671457); settings: LFS_MB_2R medulloblastoma cells, stronger effect = higher value;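 further: cells exposed to compound for four days before readout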
[9] = UWB1.289_BRCA1 ovarian cancer growth, cell-based, BGB or cisplatin combinations (AID 1671459); settings: UWB1.289 BRCA1 ovarian carcinoma, drug combinations, stronger effect = higher value
[10] = drug combination toxicity in non-malignant astrocytes – cell-based, BGB or cisplatin IC20 combos, cytotoxicity control for chromothriptic childhood tumor combination screen (AID 1671460); settings: Human astrocytes, viability inhibition, drug combinations, at 0.5 µM, stronger effect = higher value;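 further: cells exposed to compounds for 96 hours before viability readout; 0% = vehicle and 100% = killing control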
[11] = BT084 cell growth, single and combined drugs, ICGC_MB145, cisplatin and BGB IC40 combos (AID 1671461); settings: BT084 medulloblastoma cells, drug combinations, stronger effect = higher value;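 further: cells exposed to drugs for 96 hours; 0% = vehicle DMSO and 100% = high DMSO full killing control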
[12] = RCMB18 cell growth, single agent and combined, cisplatin and BGB IC40 combos (AID 1671462); settings: RCMB18 medulloblastoma cells, stronger effect = higher value;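 further: cells exposed to compound for four days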
[13] = CRL1545 cell growth, single agent and combined, cisplatin and BGB IC20 combos (AID 1671464); settings: CRL1545 osteosarcoma cells, stronger effect = higher value;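 further: cells exposed to compound for 96 hours before readout; 0% = vehicle DMSO and 100% = high DMSO killing control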
[14] = galactose survival enhancers in mitochondrial complex I cybrids – cell-based, galactose medium, ATP luminescence, primary screen (AID 1645843;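 active means z-score of at least 1.8 in each of two replicates, scored against plate mean and spread of sample wells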;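 further: positive z means more ATP and so rescue of galactose-driven cybrid death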); settings: complex I mutant cybrid cells, 72 h, stronger effect = higher value
[15] = growth inhibition of DIPG cells – cell-based, MIPE5.0 library, qHTS (AID 1347068; cut-off not given, nearly all actives have IC50 up to about 30 µM); settings: SU-DIPG-XXV viability
[16] = measured here: combination with BGB IC40, at 0.05 µM
[17] = measured here: combination with cisplatin, at 0.5 µM
[18] = measured here: combination with cisplatin, at 5 µM
[19] = measured here: combination with BGB at IC20, at 0.5 µM
[20] = measured here: combination with cisplatin at IC20, at 0.5 µM
[21] = measured here: combo with BGB at IC20, at 0.5 µM
[22] = measured here: combo with cisplatin at IC20, at 0.5 µM
[23] = measured here: inhibition with BGB combination, at 0.05 µM
[24] = measured here: inhibition with cisplatin combination, at 0.05 µM
[25] = BGB combination, concentration series, at 5 µM
[26] = cisplatin combination, concentration series, at 5 µM
[27] = measured here: combo with BGB IC20
[28] = measured here: combo with cisplatin IC20
[29] = cisplatin combination, at 0.5 µM
[30] = measured here: BGB IC40 combination 0.05 uM, at 0.05 µM
[31] = measured here: BGB IC40 combination, at 0.05 µM
[32] = measured here: with BGB IC20 combination, at 0.5 µM
[33] = measured here: with cisplatin IC20 combination, at 0.5 µM

Compound: CN1CCN(c2c(F)cc3c(=O)c(C(=O)O)cn4c3c2OCN4C)CC1
- outcome [1]: inactive
- outcome [2]: inactive
- outcome [3]: inactive
- inhibition ([4]; at 0.5 µM): -24.2% (inactive)
- inhibition [4, 16]: -29.1%
- inhibition [4, 17]: -7.67%
- inhibition [4, 18]: 23.6%
- inhibition ([5]; at 0.5 µM): -52.3% (inactive)
- inhibition [5, 19]: -51%
- inhibition [5, 20]: -59.8%
- inhibition ([6]; at 0.5 µM): -2.64% (inactive)
- inhibition [6, 21]: 4.92%
- inhibition [6, 22]: 0.073%
- inhibition ([7]; at 0.5 µM): -1.17% (inactive)
- inhibition [7, 23]: -15.9%
- inhibition [7, 24]: 9.55%
- inhibition ([8]; at 0.5 µM): -13.7% (inactive)
- inhibition [8, 17]: -20.3%
- inhibition [8, 18]: -60.6%
- inhibition [9, 25]: 1.13%
- inhibition ([9]; at 0.5 µM): 0.06% (inactive)
- inhibition [9, 26]: 8.22%
- inhibition [10]: 6.55% (inactive)
- inhibition [10, 27]: 4.16%
- inhibition [10, 28]: 12.5%
- inhibition ([11]; at 0.5 µM): -6.03% (inactive)
- inhibition [11, 29]: -9.98%
- inhibition ([11]; cisplatin combination, at 5 µM): 4.69%
- inhibition [11, 30]: 6.42%
- inhibition ([11]; single agent, at 5 µM): -5.93%
- inhibition ([12]; at 0.5 µM): -12.6% (inactive)
- inhibition ([12]; cisplatin combo, at 5 µM): -14.3%
- inhibition [12, 31]: -20.1%
- inhibition [12, 17]: -5.19%
- inhibition ([12]; single agent, at 5 µM): -1.41%
- inhibition ([13]; at 0.5 µM): -1.5% (inactive)
- inhibition [13, 32]: -0.247%
- inhibition [13, 33]: -4.44%
- inhibition ([13]; single agent, at 0.05 µM): -8.36%
- inhibition ([13]; single agent, at 5 µM): 2.43%

Compound: O=C(O)CN(CCN(CC(=O)O)CC(=O)O)CCN(CC(=O)O)CC(=O)O
- z-score [14]: 4.38 (active)

Compound: CN1CCN(c2c(F)cc3c(=O)c(C(=O)O)cn(CCF)c3c2F)CC1
- outcome [1]: inactive
- outcome [2]: inactive
- z-score [14]: 0.245 (inactive)
- inhibition ([4]; at 0.5 µM): -3.54% (inactive)
- inhibition [4, 16]: 5.98%
- inhibition [4, 17]: 2.19%
- inhibition [4, 18]: -16.1%
- inhibition ([5]; at 0.5 µM): 11.6% (inactive)
- inhibition [5, 19]: -0.381%
- inhibition [5, 20]: 26.4%
- inhibition ([6]; at 0.5 µM): 6.76% (inactive)
- inhibition [6, 21]: 8.44%
- inhibition [6, 22]: 5.72%
- inhibition ([7]; at 0.5 µM): 9.66% (inactive)
- inhibition [7, 23]: -0.955%
- inhibition [7, 24]: 3.11%
- inhibition ([8]; at 0.5 µM): 7.8% (inactive)
- inhibition [8, 17]: 7.66%
- inhibition [8, 18]: -16.2%
- inhibition [9, 25]: 7.04%
- inhibition ([9]; at 0.5 µM): 5.73% (inactive)
- inhibition [9, 26]: -0.678%
- inhibition [10]: 5.13% (inactive)
- inhibition [10, 27]: 2.15%
- inhibition [10, 28]: 3.47%
- inhibition ([11]; at 0.5 µM): -2.41% (inactive)
- inhibition [11, 29]: -7.17%
- inhibition ([11]; cisplatin combination, at 5 µM): 4.75%
- inhibition [11, 30]: 34.4%
- inhibition ([11]; single agent, at 5 µM): 1.35%
- inhibition ([12]; at 0.5 µM): 18.3% (inactive)
- inhibition ([12]; cisplatin combo, at 5 µM): 48%
- inhibition [12, 31]: -3.02%
- inhibition [12, 17]: 34.2%
- inhibition ([12]; single agent, at 5 µM): -5.57%
- inhibition ([13]; at 0.5 µM): -0.47% (inactive)
- inhibition [13, 32]: -8.63%
- inhibition [13, 33]: 1.43%
- inhibition ([13]; single agent, at 0.05 µM): 8.93%
- inhibition ([13]; single agent, at 5 µM): 2.13%

Compound: COc1ccc2[nH]c(S(=O)Cc3ncc(C)c(OC)c3C)nc2n1 (stereo not drawn)
- outcome [15]: inactive
- z-score [14]: 0.825 (inactive)
